In the supplement of paper PMC7411054:
Structures can show the parent of a compound that is named as a salt.

Experiments:
Details in all cases: treatment time: 24 h
HepG2-GM130-SQSTM1 [1] = test: lowest phenotypically active concentration; higher = less potent
Method in brief: (§1)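 Cells from fifteen gene-edited reporter lines (A549, HepG2 and WPMY1) were treated for 24 h at 0.3, 1, 3 or 9 µM and imaged live, four wells per condition. Features were normalised per well to solvent control wells. A condition deviated if ≥3 of 4 wells passed the 95th percentile of control Euclidean distances and was reproducible if its median replicate Pearson correlation beat the 95th percentile of non-replicates; phenotypic activity needed both.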

A549-ACTB-RAB5A = test: phenotypically active (imaging signature differs from DMSO and reproducible) at any of 0.3-9 uM (binary (1 = active, 0 = inactive)); higher = active
Method in brief: as §1

A549-CANX-COX4 = test: as above
Method in brief: as §1

A549-GM130-SQSTM1 = test: as above
Method in brief: as §1

A549-TP53BP1-CLTA = test: as above
Method in brief: as §1

A549-TUBA1B-RELA = test: as above
Method in brief: as §1

HepG2-ACTB-RAB5A = test: as above
Method in brief: as §1

HepG2-CANX-COX4 = test: as above
Method in brief: as §1

HepG2-GM130-SQSTM1 [2] = test: as above
Method in brief: as §1

HepG2-TP53BP1-CLTA = test: as above
Method in brief: as §1

HepG2-TUBA1B-RELA [3] = test: as above
Method in brief: as §1

WPMY1-ACTB-RAB5A [4] = test: as above
Method in brief: as §1

WPMY1-CANX-COX4 = test: as above
Method in brief: as §1

WPMY1-GM130-SQSTM1 [5] = test: as above
Method in brief: as §1

WPMY1-TP53BP1-CLTA = test: as above
Method in brief: as §1

WPMY1-TUBA1B-RELA = test: as above
Method in brief: as §1

WPMY1-GM130-SQSTM1 [6] = test: lowest phenotypically active concentration; higher = less potent
Method in brief: as §1

WPMY1-ACTB-RAB5A [7] = test: as above
Method in brief: as §1

HepG2-TUBA1B-RELA [8] = test: as above
Method in brief: as §1

Structure (SMILES)	lowest phenotypically active concentration (HepG2-GM130-SQSTM1 [1])	phenotypically active (A549-ACTB-RAB5A)	phenotypically active (A549-CANX-COX4)	phenotypically active (A549-GM130-SQSTM1)	phenotypically active (A549-TP53BP1-CLTA)	phenotypically active (A549-TUBA1B-RELA)	phenotypically active (HepG2-ACTB-RAB5A)	phenotypically active (HepG2-CANX-COX4)	phenotypically active (HepG2-GM130-SQSTM1 [2])	phenotypically active (HepG2-TP53BP1-CLTA)	phenotypically active (HepG2-TUBA1B-RELA [3])	phenotypically active (WPMY1-ACTB-RAB5A [4])	phenotypically active (WPMY1-CANX-COX4)	phenotypically active (WPMY1-GM130-SQSTM1 [5])	phenotypically active (WPMY1-TP53BP1-CLTA)	phenotypically active (WPMY1-TUBA1B-RELA)	lowest phenotypically active concentration (WPMY1-GM130-SQSTM1 [6])	lowest phenotypically active concentration (WPMY1-ACTB-RAB5A [7])	lowest phenotypically active concentration (HepG2-TUBA1B-RELA [8])
CCOc1ccc2nc(S(N)(=O)=O)sc2c1 [ethoxzolamide]	9 µM	0 (inactive)	0 (inactive)	0 (inactive)	0 (inactive)	0 (inactive)	0 (inactive)	0 (inactive)	1 (active)	0 (inactive)	0 (inactive)	0 (inactive)	0 (inactive)	0 (inactive)	0 (inactive)	0 (inactive)	–	–	–
O=[N+]([O-])c1cc(Cl)ccc1S(=O)(=O)c1ccccc1	3 µM	0 (inactive)	0 (inactive)	0 (inactive)	0 (inactive)	0 (inactive)	0 (inactive)	0 (inactive)	1 (active)	0 (inactive)	0 (inactive)	0 (inactive)	0 (inactive)	1 (active)	0 (inactive)	0 (inactive)	9 µM	–	–
Oc1cc(O)cc(/C=C/c2ccc(O)c(O)c2)c1 [Piceatannol]	–	0 (inactive)	0 (inactive)	0 (inactive)	0 (inactive)	0 (inactive)	0 (inactive)	0 (inactive)	0 (inactive)	0 (inactive)	0 (inactive)	1 (active)	0 (inactive)	1 (active)	0 (inactive)	1 (active)	3 µM	9 µM	–
CC(CCc1ccc(O)cc1)NCCc1ccc(O)c(O)c1 (stereo unspecified) [Dobutamine hydrochloride]	–	0 (inactive)	0 (inactive)	0 (inactive)	0 (inactive)	0 (inactive)	0 (inactive)	0 (inactive)	0 (inactive)	0 (inactive)	0 (inactive)	0 (inactive)	0 (inactive)	1 (active)	0 (inactive)	0 (inactive)	3 µM	–	–
CC(C)C(=O)Nc1ccc([N+](=O)[O-])c(C(F)(F)F)c1 [flutamide]	–	0 (inactive)	0 (inactive)	0 (inactive)	0 (inactive)	0 (inactive)	0 (inactive)	0 (inactive)	0 (inactive)	0 (inactive)	0 (inactive)	0 (inactive)	0 (inactive)	1 (active)	0 (inactive)	0 (inactive)	9 µM	–	–
c1ccc(-c2cnn3cc(-c4ccc(OCCN5CCOCC5)cc4)cnc23)cc1	–	0 (inactive)	0 (inactive)	0 (inactive)	0 (inactive)	0 (inactive)	0 (inactive)	0 (inactive)	0 (inactive)	0 (inactive)	1 (active)	0 (inactive)	0 (inactive)	0 (inactive)	0 (inactive)	0 (inactive)	–	–	3 µM
COc1ccc(-c2ccc3cc(C(=O)O)ccc3c2)cc1C12CC3CC(CC(C3)C1)C2 [Adapalene]	–	0 (inactive)	0 (inactive)	0 (inactive)	0 (inactive)	0 (inactive)	0 (inactive)	0 (inactive)	0 (inactive)	0 (inactive)	0 (inactive)	0 (inactive)	0 (inactive)	1 (active)	0 (inactive)	0 (inactive)	1 µM	–	–
CCN1C(=O)NC(c2ccccc2)C1=O (stereo unspecified) [ethotoin]	–	0 (inactive)	0 (inactive)	0 (inactive)	0 (inactive)	0 (inactive)	0 (inactive)	0 (inactive)	0 (inactive)	0 (inactive)	0 (inactive)	1 (active)	1 (active)	0 (inactive)	0 (inactive)	0 (inactive)	–	3 µM	–
O=c1cc(-c2ccc(O)cc2)oc2cc(O)cc(O)c12 [Apigenin]	9 µM	0 (inactive)	0 (inactive)	0 (inactive)	0 (inactive)	0 (inactive)	0 (inactive)	0 (inactive)	1 (active)	1 (active)	1 (active)	0 (inactive)	0 (inactive)	1 (active)	1 (active)	1 (active)	9 µM	–	9 µM
COC(=O)[C@@H]1[C@H]2C[C@H]3c4[nH]c5ccccc5c4CCN3C[C@@H]2CC[C@@H]1O [Yohimbine hydrochloride]	–	0 (inactive)	0 (inactive)	0 (inactive)	0 (inactive)	0 (inactive)	0 (inactive)	0 (inactive)	0 (inactive)	0 (inactive)	0 (inactive)	0 (inactive)	0 (inactive)	1 (active)	0 (inactive)	0 (inactive)	9 µM	–	–
CNCC(O)c1ccc(OC(=O)C(C)(C)C)c(OC(=O)C(C)(C)C)c1 (stereo unspecified) [dipivefrine]	–	0 (inactive)	0 (inactive)	0 (inactive)	0 (inactive)	0 (inactive)	0 (inactive)	0 (inactive)	0 (inactive)	0 (inactive)	0 (inactive)	0 (inactive)	0 (inactive)	1 (active)	0 (inactive)	0 (inactive)	9 µM	–	–
CCCN[C@H]1CCc2nc(N)sc2C1 [pramipexole]	–	0 (inactive)	0 (inactive)	0 (inactive)	0 (inactive)	0 (inactive)	0 (inactive)	0 (inactive)	0 (inactive)	0 (inactive)	0 (inactive)	0 (inactive)	0 (inactive)	1 (active)	0 (inactive)	0 (inactive)	9 µM	–	–
COc1ccc(CCN(C)CCCC(C#N)(c2ccc(OC)c(OC)c2)C(C)C)cc1OC (stereo unspecified) [verapamil]	–	1 (active)	0 (inactive)	1 (active)	–	1 (active)	0 (inactive)	0 (inactive)	0 (inactive)	–	0 (inactive)	0 (inactive)	0 (inactive)	0 (inactive)	–	0 (inactive)	–	–	–
CCCc1nc2c(C)cc(-c3nc4ccccc4n3C)cc2n1Cc1ccc(-c2ccccc2C(=O)O)cc1 [telmisartan]	–	–	0 (inactive)	–	0 (inactive)	–	0 (inactive)	0 (inactive)	0 (inactive)	0 (inactive)	0 (inactive)	0 (inactive)	0 (inactive)	0 (inactive)	0 (inactive)	0 (inactive)	–	–	–
CC(C)NCC(O)COc1cccc2ccccc12 (stereo unspecified) [propranolol]	–	–	0 (inactive)	–	0 (inactive)	–	0 (inactive)	0 (inactive)	0 (inactive)	0 (inactive)	0 (inactive)	0 (inactive)	0 (inactive)	0 (inactive)	0 (inactive)	0 (inactive)	–	–	–
CC(CCc1ccccc1)NCC(O)c1ccc(O)c(C(N)=O)c1 (stereo unspecified) [labetalol]	–	–	0 (inactive)	–	0 (inactive)	–	0 (inactive)	0 (inactive)	0 (inactive)	0 (inactive)	0 (inactive)	0 (inactive)	0 (inactive)	0 (inactive)	0 (inactive)	0 (inactive)	–	–	–
Cc1ccccc1N1C(=O)c2cc(S(N)(=O)=O)c(Cl)cc2NC1C (stereo unspecified) [metolazone]	–	–	0 (inactive)	–	0 (inactive)	–	0 (inactive)	0 (inactive)	0 (inactive)	0 (inactive)	0 (inactive)	0 (inactive)	0 (inactive)	0 (inactive)	0 (inactive)	0 (inactive)	–	–	–
CS(=O)(=O)c1ccc(-c2nnc(/C=C/c3nnc(-c4ccc(C#N)cc4)o3)n2-c2ccccc2Cl)nc1	–	0 (inactive)	0 (inactive)	0 (inactive)	0 (inactive)	0 (inactive)	0 (inactive)	0 (inactive)	0 (inactive)	0 (inactive)	0 (inactive)	0 (inactive)	0 (inactive)	0 (inactive)	1 (active)	0 (inactive)	–	–	–
C=C[C@H]1CN2CC[C@H]1C[C@@H]2[C@@H](O)c1ccnc2ccc(OC)cc12 [Quinidine hydrochloride monohydrate]	–	0 (inactive)	0 (inactive)	0 (inactive)	–	0 (inactive)	0 (inactive)	0 (inactive)	0 (inactive)	–	0 (inactive)	0 (inactive)	0 (inactive)	0 (inactive)	–	0 (inactive)	–	–	–
C[C@]12CC[C@@H]3c4ccc(O)cc4CC[C@H]3[C@@H]1CC[C@@H]2OC(=O)CCC1CCCC1 [estradiol cypionate]	–	0 (inactive)	0 (inactive)	0 (inactive)	0 (inactive)	0 (inactive)	0 (inactive)	0 (inactive)	0 (inactive)	0 (inactive)	0 (inactive)	0 (inactive)	0 (inactive)	1 (active)	0 (inactive)	0 (inactive)	9 µM	–	–
Fc1ccc(Cl)cc1-c1nc(Nc2ccncc2)c2nccnc2n1	–	0 (inactive)	0 (inactive)	0 (inactive)	0 (inactive)	0 (inactive)	0 (inactive)	0 (inactive)	0 (inactive)	0 (inactive)	0 (inactive)	0 (inactive)	0 (inactive)	0 (inactive)	1 (active)	0 (inactive)	–	–	–
Nc1nc2ccc(OC(F)(F)F)cc2s1 [riluzole]	–	–	0 (inactive)	–	0 (inactive)	–	0 (inactive)	0 (inactive)	0 (inactive)	0 (inactive)	0 (inactive)	0 (inactive)	0 (inactive)	0 (inactive)	0 (inactive)	0 (inactive)	–	–	–
